Assay outcomes from PubChem BioAssay.
DT40 TDP1 CPT: DT40-hTDP1 cell growth loss with CPT; 420,000 tested, 12% active; chicken DT40 Tdp1-/-;hTDP1 cells + 20 nM CPT, ATP luminescence, 48 h; AID 686979; Potency, µM (top dose mostly 46.2 µM), for inactives: at the top dose activity change, negative = growth inhibition, actives largely listed as inhibitors; further: potency means the concentration at half of the fitted maximal effect; nearly all actives have a fitted effect of over 55% in size
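Chicken DT40 Tdp1-/- cells complemented with human TDP1, 400 cells/well, exposed to compounds plus 20 nM camptothecin for at least 48 h at 37 C; viability read as ATP content by CellTiter-Glo luminescence.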
Gal4-VP16 FLuc: inhibits Gal4-VP16 luciferase reporter, ROR gamma counter-screen | Drosophila S2 Gal4-VP16 UAS-luciferase, luminescence, 20 h | Potency, µM (titrated, usually from 53.6 µM), without a hit: at the highest dose activity, negative = inhibition, hits mostly inhibitors | 310,000 tested, 3.5% active | AID 2546;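 further: Gal4-VP16 expression switched on by copper sulfate through the metallothionein promoter; potency means the concentration at half of the fitted maximal effect; nearly all actives have a fitted effect of over 50% in size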
IL-1B inflam inh: inflammasome signaling inhibition, IL-1 beta readout. activity change, % at 57.5 µM. AID 743279. THP-1 LPS/ATP IL-1B secretion, AlphaLISA, 16 h; hits give low values. 360,000 tested, 4.7% active; in the data active means activity change below about -50%; inconclusive means mostly about -30% to -49%
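Secreted IL-1B measured by AlphaLISA bead assay after 16 h compound exposure of THP-1 cells; compounds (final up to 57.5 uM) added 1 h before LPS (250 ng/mL) and ATP (1.25 mM) stimulation; lower signal means less secretion.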
DT40 TDP1 no CPT: qHTS for Inhibitors of human tyrosyl-DNA phosphodiesterase 1 (TDP1): qHTS in cells in absence of CPT | DT40 Tdp1-/- hTDP1 cells, no CPT, ATP luminescence, 48 h | Potency, µM (titrated, usually from 46.2 µM), inactives show at the top dose activity change, negative = growth inhibition, actives largely listed as inhibitors | 420,000 tested, 15% active; further: potency means the concentration at half of the fitted maximal effect; nearly all actives have a fitted effect of over 55% in size
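Growth of hTDP1-complemented DT40 Tdp1-knockout cells is measured by ATP luminescence after at least 48 hr compound exposure at 37 °C, with DMSO substituting for the 20 nM CPT used in the parallel screen.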
RORg inh: inhibitors of mouse ROR gamma transcriptional activity; P51450; Drosophila S2 Gal4-RORgamma UAS-luciferase reporter, 20 h; Potency, µM (top dose mostly 53.6 µM), for inactives: at the highest dose activity change, negative = inhibition, usual class: inhibitors; 310,000 tested, 5.4% active; AID 2551; further: potency means the concentration at half of the fitted maximal effect; nearly all actives have a fitted effect of over 60% in size
Target sequence (P51450 whole entry, looked up, the tested form may be a part): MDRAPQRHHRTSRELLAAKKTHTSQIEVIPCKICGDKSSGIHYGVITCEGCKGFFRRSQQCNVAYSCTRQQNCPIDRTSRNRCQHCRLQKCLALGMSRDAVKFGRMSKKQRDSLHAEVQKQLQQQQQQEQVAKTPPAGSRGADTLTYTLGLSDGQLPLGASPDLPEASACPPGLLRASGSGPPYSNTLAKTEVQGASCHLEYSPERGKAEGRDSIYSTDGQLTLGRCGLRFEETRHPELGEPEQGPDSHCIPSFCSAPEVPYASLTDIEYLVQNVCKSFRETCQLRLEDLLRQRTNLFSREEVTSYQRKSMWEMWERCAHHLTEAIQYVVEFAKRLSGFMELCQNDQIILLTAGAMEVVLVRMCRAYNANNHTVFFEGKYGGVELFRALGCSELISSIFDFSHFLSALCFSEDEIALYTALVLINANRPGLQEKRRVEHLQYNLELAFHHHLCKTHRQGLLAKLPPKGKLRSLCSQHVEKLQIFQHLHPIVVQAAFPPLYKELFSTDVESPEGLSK
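Stably transfected Drosophila Schneider cells are the test system, with ROR gamma fused to Gal4 and luciferase under UAS control; luminescence is read after 20 hr of 700 uM copper sulfate induction at ambient temperature.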
LDHA block: blocks human lactate dehydrogenase A; P00338; purified LDHA, NADH/diaphorase-resazurin fluorescence; hits give low values; activity change, % (values are at about 110 or 230 µM); 480,000 tested, 0.15% active; in the data active means activity change below about -30%; inconclusive means mostly about -25% to -30%;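 further: plate controls were DMSO wells for no effect and wells without enzyme for full effect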
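Resorufin fluorescence (ex540/em590), read at 0 and 20 min after diaphorase/resazurin addition, reports the NADH left after a 5 min room-temperature reaction of 2 nM human LDH5 with 0.06 mM NADH and 0.2 mM pyruvate.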
Starred values were filed as active, the others as inactive; [ ] = remark or other dose. An excerpt weighted towards active compounds, which were near 18% of everything screened. Unless noted, the call rests on the fitted dose curve; in most records, active means well fitted curve in the direction sought with a large enough effect; inconclusive means small, poorly fitted or top-dose-only effect, or another doubt; inactive means no such curve, though single readings can be large; an effect the other way counts as inactive or inconclusive. Unless noted, on the % scale 0 is the no-effect control and ±100 the full control effect.

Results for CC(C)N(C(=O)Cn1cc(SCC(=O)Nc2ccccc2C(F)(F)F)c2ccccc21)C(C)C ?
DT40 TDP1 CPT: -6.0%; DT40 TDP1 no CPT: -17.0%; LDHA block: -6.0

Results for CC(C)(C)NC(=O)C(c1ccccc1F)n1c(=O)c(-c2ccco2)nc2ccccc21 (stereo unspecified) ?
DT40 TDP1 CPT: inconclusive; IL-1B inflam inh: -12.0; DT40 TDP1 no CPT: inconclusive; LDHA block: -10.8

What do the screens show for `c1ccc(Sc2c(-c3ccccc3)cc3ccccn23)cc1`?
LDHA block: 20.4

How did COc1ccc(-n2cnnc2SCC(=O)Nc2cc(C(C)(C)C)nn2-c2ccccc2)cc1 do in these assays?
DT40 TDP1 CPT: 3.4%; Gal4-VP16 FLuc: 2.8%; IL-1B inflam inh: -1.5; DT40 TDP1 no CPT: -7.1%; RORg inh: -2.3%; LDHA block: -1.0

How did Cc1ccc2nc(-c3ccc(C#N)cc3)c(Cc3cccc(Cl)c3)n2c1 do in these assays?
DT40 TDP1 CPT: 18.4µM*; IL-1B inflam inh: 0.0; DT40 TDP1 no CPT: 18.4µM*; LDHA block: -3.6

What do the screens show for `COc1ccc2nc(NC(=O)c3ccc(F)cc3)sc2c1`?
DT40 TDP1 CPT: 3.2%; Gal4-VP16 FLuc: -6.2%; IL-1B inflam inh: -26.3; DT40 TDP1 no CPT: -17.1%; RORg inh: 11.2µM*; LDHA block: -2.4

How did O=C(CSc1cccs1)NCc1cccs1 do in these assays?
LDHA block: 3.4

How did COCCCn1cnnc1SCC(=O)c1c[nH]c2ccccc12 do in these assays?
LDHA block: 0.4

What do the screens show for `O=C(NCc1ccncc1)c1ccc(-c2ccc(F)c(F)c2)c2ccoc12`?
DT40 TDP1 CPT: 4.11µM*; IL-1B inflam inh: -16.0; DT40 TDP1 no CPT: 6.51µM*; LDHA block: -6.0

Results for CC(C)(C)c1cc(SCc2ccc(C#N)cc2)cc(C(C)(C)C)c1O ?
LDHA block: 15.0

What do the screens show for `Cc1cc(=O)c(C(=O)Nc2nnc(C(C)C)s2)nn1-c1ccccc1F`?
LDHA block: 11.3

How did O=C1SC(SCc2ccccc2)=N/C1=C\c1ccc(C(=O)O)cc1 do in these assays?
DT40 TDP1 CPT: 26.6%; Gal4-VP16 FLuc: 0.1%; IL-1B inflam inh: -58.4*; DT40 TDP1 no CPT: -9.2%; RORg inh: 3.5%; LDHA block: -3.4

How did O=C(COC(=O)CC1c2ccccc2CCN1S(=O)(=O)c1ccccc1)Nc1ccccc1 (stereo unspecified) do in these assays?
DT40 TDP1 CPT: inconclusive; Gal4-VP16 FLuc: -0.5%; IL-1B inflam inh: 0.0; DT40 TDP1 no CPT: 20.6µM*; RORg inh: -6.2%[10 µM]; LDHA block: 3.4

How did O=C(Nc1nc2ccccc2s1)c1ccc(F)cc1 do in these assays?
DT40 TDP1 CPT: -4.0%; Gal4-VP16 FLuc: inconclusive; IL-1B inflam inh: 11.2; DT40 TDP1 no CPT: inconclusive; RORg inh: 4.47µM*; LDHA block: -6.5

How did CC(C)CC(NC(=O)CSc1ccccc1)C(=O)N(C)C (stereo unspecified) do in these assays?
LDHA block: -4.0

What do the screens show for `CCOC(=O)c1c(NC(=O)CSc2nnnn2-c2ccccc2)sc2c1CC(C)(C)NC2(C)C`?
DT40 TDP1 CPT: 16.4µM*; IL-1B inflam inh: -61.9*; DT40 TDP1 no CPT: inconclusive; LDHA block: -0.4

What do the screens show for `O=C(CN1CCN(C(=O)c2ccccc2-c2ncc(-c3ccccc3)o2)CC1)N1CCCCC1`?
LDHA block: -3.7

Results for COc1ccc(N2CCN(C(=S)NC(=O)c3cccs3)CC2)c([N+](=O)[O-])c1 ?
DT40 TDP1 CPT: inconclusive; Gal4-VP16 FLuc: 1.41µM*; IL-1B inflam inh: 9.6; DT40 TDP1 no CPT: inconclusive; RORg inh: 0.316µM*; LDHA block: -7.5
